Data published in PubChem BioAssay.
For part of these data: Results with a measured potency or affinity are listed apart. Activity calls are given as the source filed them.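 The calls were made as follows, unless noted: active = fluorescence ratio normalized to control raised more than 50% in primary screen plus both repeat runs; inactive = the rest.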

Tests used:
[1] = tested on: TRPC4 beta (transient receptor potential cation channel C4), mouse; experiment: TRPC4 cation channel opening, retest – cell-based, Fluo4 calcium, HEK293 TRPC4beta/mu-opioid, duplicates, 10 µM, confirmation (AID 2426); conditions: Fluo4 calcium fluorescence, at 10 µM; active compounds read high;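 as to activation: percent rise of integrated ratio over buffer wells lacking compound which define 0%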
[2] = tested on: transient receptor potential cation channel C4 beta (TRPC4), mouse; experiment: TRPC4 cation channel opening, second retest – cell-based, second round, Fluo4, HEK293 TRPC4beta/mu-opioid, 1 µM, confirmation (AID 2461;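 active = primary screen active and over 50% activation in each of two duplicate runs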;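 as to activation: 0% = wells without test compound as baseline of integrated fluorescence ratio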); conditions: Fluo4 calcium fluorescence, at 1 µM; active compounds read high
[3] = tested on: TRPC4 (transient receptor potential cation channel C4 beta), mouse; experiment: potentiation of DAMGO EC20 TRPC4 response – cell-based, second round, Fluo-4, HEK293 TRPC4beta/mu-opioid, 1 µM, confirmation (AID 2554;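 active = primary screen hit whose fluorescence ratio, in both repeats, exceeds the weak agonist control mean by 3 SD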); conditions: DAMGO EC20, Fluo-4 calcium flux, at 1 µM; active compounds read high
[4] = tested on: TRPC4 beta (transient receptor potential cation channel C4), mouse; experiment: potentiation of DAMGO EC20 TRPC4 response – cell-based, Fluo-4, HEK293 TRPC4beta/mu-opioid, confirmation (AID 2555;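 active = primary screen hit whose calcium fluorescence ratio, in both repeats, exceeds the weak agonist control mean by 3 SD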); conditions: DAMGO EC20, Fluo-4 calcium flux, at 10 µM; active compounds read high
[5] = target: Short transient receptor potential channel 4 (Mus musculus) (UniProt Q9QUQ5); experiment: blockers of DAMGO-evoked TRPC4 calcium flux – cell-based, Fluo4, HEK293 TRPC4beta/mu-opioid, confirmation (AID 2636;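 active = calcium signal cut by more than 3 SD below the full-agonist control yet still positive, in both repeats and the earlier primary screen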); conditions: at 10 µM; active compounds read high
Sequence of Short transient receptor potential channel 4 (Mus musculus) (Q9QUQ5 whole entry, looked up): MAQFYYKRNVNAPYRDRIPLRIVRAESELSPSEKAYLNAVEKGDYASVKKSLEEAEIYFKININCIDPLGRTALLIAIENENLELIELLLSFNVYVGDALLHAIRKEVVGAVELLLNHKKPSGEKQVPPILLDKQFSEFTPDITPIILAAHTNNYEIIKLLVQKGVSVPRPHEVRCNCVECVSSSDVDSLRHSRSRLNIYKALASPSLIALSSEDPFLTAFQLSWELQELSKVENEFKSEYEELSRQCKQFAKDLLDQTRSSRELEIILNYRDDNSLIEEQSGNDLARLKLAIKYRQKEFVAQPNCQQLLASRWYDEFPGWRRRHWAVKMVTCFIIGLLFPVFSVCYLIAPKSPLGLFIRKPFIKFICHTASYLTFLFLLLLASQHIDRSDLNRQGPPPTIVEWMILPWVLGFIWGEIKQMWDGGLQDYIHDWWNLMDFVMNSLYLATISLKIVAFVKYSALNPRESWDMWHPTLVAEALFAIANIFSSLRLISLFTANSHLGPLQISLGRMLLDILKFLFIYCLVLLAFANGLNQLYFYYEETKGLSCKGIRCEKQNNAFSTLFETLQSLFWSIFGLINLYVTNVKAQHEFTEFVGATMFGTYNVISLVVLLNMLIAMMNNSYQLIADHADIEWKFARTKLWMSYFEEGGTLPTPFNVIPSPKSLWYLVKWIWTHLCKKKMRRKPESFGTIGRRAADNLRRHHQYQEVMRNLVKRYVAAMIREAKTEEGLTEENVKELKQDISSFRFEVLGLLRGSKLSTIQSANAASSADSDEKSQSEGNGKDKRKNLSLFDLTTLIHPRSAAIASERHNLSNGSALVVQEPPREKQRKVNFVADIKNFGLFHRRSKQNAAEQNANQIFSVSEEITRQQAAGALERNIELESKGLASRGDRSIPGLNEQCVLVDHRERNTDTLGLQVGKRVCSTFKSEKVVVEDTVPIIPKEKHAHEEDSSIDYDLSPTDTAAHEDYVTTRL

[6] = target: Short transient receptor potential channel 4 (Mus musculus) (UniProt Q9QUQ5); experiment: blockers of DAMGO-evoked TRPC4 calcium flux – cell-based, second round, Fluo4, HEK293 TRPC4beta/mu-opioid, 1 µM, confirmation (AID 2637;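 active = calcium signal ratio cut to more than 3 SD under the fully stimulated control mean yet still positive, in both repeats and the primary screen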); conditions: at 1 µM; active compounds read high
[7] = target: Short transient receptor potential channel 4 (Mus musculus) (UniProt Q9QUQ5); experiment: potentiation of DAMGO-evoked TRPC4 calcium signal – cell-based, HEK293 TRPC4/mu-opioid, Fluo-4 calcium, EC20 DAMGO, dose response (AID 434941;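 active = earlier screen potentiator hit that boosts the TRPC4 ion channel at some dose, with a dose response; inactive = no potentiation, no dose response, or not a prior hit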;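 also: calcium entry triggered by an EC20 dose of DAMGO at the co-expressed mu-opioid receptor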)
[8] = target: Short transient receptor potential channel 4 (Mus musculus) (UniProt Q9QUQ5); experiment: block of DAMGO-driven TRPC4 calcium entry – cell-based, HEK293 TRPC4/mu-opioid, Fluo-4 calcium, dose response (AID 434942;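 active = primary screen inhibitor hit that blocks the TRPC4 channel at some tested dose, yielding a dose curve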)
[9] = target: Short transient receptor potential channel 6 (Mus musculus) (UniProt Q61143); experiment: TRPC6 blockade by TRPC4 inhibitor hits – cell-based, HEK293, membrane potential dye, duplicate, selectivity assay for TRPC4 inhibitor project, confirmation (AID 434948;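 active = active in primary screen and both duplicates, each dropping signal beyond three positive-control SD with fluorescence still positive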); conditions: HEK293 TRPC6, membrane potential dye fluorescence, at 10 µM, stimulated with maximal-effect acetylcholine; active compounds read high
Sequence of Short transient receptor potential channel 6 (Mus musculus) (Q61143 whole entry, looked up): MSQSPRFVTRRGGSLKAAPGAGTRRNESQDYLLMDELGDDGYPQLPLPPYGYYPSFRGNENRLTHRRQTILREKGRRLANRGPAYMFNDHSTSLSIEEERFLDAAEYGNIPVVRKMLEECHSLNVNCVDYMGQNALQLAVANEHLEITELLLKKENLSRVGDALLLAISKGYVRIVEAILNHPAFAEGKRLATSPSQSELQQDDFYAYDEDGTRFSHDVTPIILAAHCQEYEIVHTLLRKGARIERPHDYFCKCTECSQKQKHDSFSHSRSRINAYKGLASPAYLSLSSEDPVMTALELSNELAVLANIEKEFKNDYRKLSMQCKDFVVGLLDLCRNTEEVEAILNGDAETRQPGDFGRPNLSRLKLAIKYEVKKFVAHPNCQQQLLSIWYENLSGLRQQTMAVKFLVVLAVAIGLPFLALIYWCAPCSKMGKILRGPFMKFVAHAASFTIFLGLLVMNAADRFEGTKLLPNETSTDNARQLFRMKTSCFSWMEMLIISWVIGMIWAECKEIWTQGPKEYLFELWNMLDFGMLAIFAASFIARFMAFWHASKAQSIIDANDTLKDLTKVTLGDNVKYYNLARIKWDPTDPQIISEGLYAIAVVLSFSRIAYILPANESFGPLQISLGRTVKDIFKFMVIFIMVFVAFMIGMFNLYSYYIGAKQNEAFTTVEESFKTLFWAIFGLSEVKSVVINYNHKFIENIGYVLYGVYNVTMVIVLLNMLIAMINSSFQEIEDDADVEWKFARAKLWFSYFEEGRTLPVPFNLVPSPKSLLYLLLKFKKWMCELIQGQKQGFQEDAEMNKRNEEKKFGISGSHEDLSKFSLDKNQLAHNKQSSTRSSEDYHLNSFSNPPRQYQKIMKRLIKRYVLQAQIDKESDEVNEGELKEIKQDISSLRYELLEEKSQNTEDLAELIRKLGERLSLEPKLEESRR

[10] = target: Short transient receptor potential channel 6 (Mus musculus) (UniProt Q61143); experiment: TRPC6 opening by TRPC4 activator hits – cell-based, HEK293, membrane potential dye, duplicate, selectivity assay for TRPC4 activator project, confirmation (AID 434950;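 active = membrane potential signal rise above negative control mean plus 3 SD in both duplicates, also active in the earlier TRPC4 screen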;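 as to activation: 0% = buffer only wells and 100% = acetylcholine maximal-effect wells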); conditions: HEK293 TRPC6, membrane potential fluorescence, at 10 µM; activation: active compounds read high; outcome: activation
[11] = target: Short transient receptor potential channel 6 (Mus musculus) (UniProt Q61143); experiment: positive modulators of mouse TRPC6 channel – HEK293 cells, membrane potential dye, duplicate, selectivity assay for TRPC4 potentiator project, confirmation (AID 434952;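 active = compound raising the membrane signal above positive-control mean plus 3 SD in both repeats, and a primary screen hit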); conditions: HEK293 TRPC6, membrane potential dye fluorescence, at 10 µM, maximal acetylcholine added after compound; active compounds read high
[12] = target: Short transient receptor potential channel 4 (Mus musculus) (UniProt Q9QUQ5); experiment: calcium flux activators in TRPC4/5HT1a cells, counter-screen for TRPC4 activator project, cell-based, second counter screen, HEK293 TRPC4/5HT1a, Fluo-4 (AID 434977;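 active = calcium signal rise above buffer-control mean plus 5 SD in both duplicates, and also a hit in the primary screen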;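 as to activation: plate controls were assay buffer for no effect and maximal serotonin response for full effect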); conditions: Fluo-4 calcium flux, at 10 µM; active compounds read high
[13] = serotonin-gated TRPC4 signal block – cell-based, second counter screen, HEK293 TRPC4/5HT1a, Fluo-4, counter-screen for TRPC4 inhibitor project, confirmation (AID 434978;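 active = primary screen active whose calcium signal fell more than 3 SD beyond the full-serotonin control mean in both duplicate plates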;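 also: serotonin given first at submaximal then at maximal dose after compound preincubation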); conditions: Fluo-4 calcium flux, at 10 µM, serotonin added to trigger calcium flux; active compounds read high
[14] = tested on: TRPC4 (mouse), co-expressed with 5HT1a in HEK293; experiment: enhancement of serotonin-evoked TRPC4 response – cell-based, second counter screen, HEK293 TRPC4/5HT1a, Fluo-4, counter-screen for TRPC4 potentiator project, confirmation (AID 434979;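 active = signal rise over 3 SD above mean of control wells given weak agonist, in both repeats and first screen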); conditions: Fluo-4 calcium flux, at 10 µM, serotonin added at its EC20 dose; active compounds read high
[15] = nonspecific calcium rise without TRPC4 – cell-based, HEK293 mu-opioid receptor line, counter-screen for TRPC4 activator project, confirmation (AID 449723;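 active = hit in primary screen, with calcium signal over 5 SD above buffer well mean in both duplicates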;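 also: counter screen cells carry the mu-opioid receptor alone and lack TRPC4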); conditions: HEK293 mu-opioid cells, Fluo-4 calcium fluorescence, at 10 µM; active compounds read high
[16] = nonspecific potentiation of DAMGO calcium response – cell-based, HEK293 mu-opioid receptor line, counter-screen for TRPC4 allosteric potentiator project, confirmation (AID 449724;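 active = calcium signal rise more than 3 SD above the low-dose agonist control mean, in both duplicate plates and the primary screen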); conditions: HEK293 mu-opioid receptor cells, Fluo-4 calcium flux, at 10 µM, compound added before EC20 DAMGO stimulus; active compounds read high

Measured: activation

CN(C)c1ccc(C(CNC(=O)Cc2cccc3ccccc23)N(C)C)cc1 (stereo not given)
inactive: [2] | [3] | [4] | [5] | [6] | [7] | [8] | [9] | [10] | [11] | [12] | [13] | [14] | [15] | [16]
active: [1] 102%

CCOC(=O)C1(Cc2cccc(F)c2)CCN(Cc2cnn(CC)c2C)CC1
active: [1] 100% | [2] 94% | [10] 64%
inactive: [3] | [4] | [5] | [6] | [7] | [8] | [9] | [11] | [12] | [13] | [14] | [15] | [16]

O=C(NC(=S)NNC(=O)c1cccs1)c1ccc(Br)o1
inactive: [2] | [3] | [4] | [5] | [6] | [7] | [8] | [9] | [10] | [11] | [13] | [14] | [16]
active: [1] 202% | [12] 117% | [15] 28.6%

CCN1CCN(c2ccc(S(=O)(=O)N3CCOCC3)cc2NC(=O)/C=C/c2ccc(OC)cc2OC)CC1
inactive: [2] | [3] | [4] | [5] | [6] | [7] | [8] | [9] | [10] | [11] | [13] | [14] | [15] | [16]
active: [1] 112% | [12] 6.55%

CCC(=O)N1CCc2cc(Br)cc(S(=O)(=O)NCCCN(CC)Cc3ccccc3)c21
active: [1] 126% | [2] 153% | [12] 55.5%
inactive: [3] | [4] | [5] | [6] | [7] | [8] | [9] | [10] | [11] | [13] | [14] | [15] | [16]

CCN(Cc1ccccc1)S(=O)(=O)c1ccc(C(=O)N(CCCN(C)C)c2nc3c(F)cccc3s2)cc1
inactive: [2] | [3] | [4] | [5] | [6] | [7] | [8] | [9] | [10] | [11] | [12] | [13] | [14] | [15] | [16]
active: [1] 76%

CCOc1ncccc1C(=O)NCC(c1ccccc1)N(C)C (stereo not given)
active: [1] 155% | [10] 61%
inactive: [2] | [3] | [4] | [5] | [6] | [7] | [8] | [9] | [11] | [12] | [13] | [14] | [15] | [16]

CN(CCc1ccccn1)C(=O)CC1C(=O)NCCN1Cc1cccc(F)c1 (stereo not given)
active: [1] 214% | [12] 60.9%
inactive: [2] | [3] | [4] | [5] | [6] | [7] | [8] | [9] | [10] | [11] | [13] | [14] | [15] | [16]

CCCCN(CC)CCNC(=O)Cn1cc2c(n1)-c1c(oc(C(=O)N3CCCC3)c1C)CC2
active: [1] 65% | [10] 34% | [12] 18.6%
inactive: [2] | [3] | [4] | [5] | [6] | [7] | [8] | [9] | [11] | [13] | [14] | [15] | [16]

O=c1c(Cc2ccc(F)cc2)c(O)ccn1CCc1cnc[nH]1
active: [1] 112% | [12] 29%
inactive: [2] | [3] | [4] | [5] | [6] | [7] | [8] | [9] | [10] | [11] | [13] | [14] | [15] | [16]

NCCNC(=O)c1c(NC(=O)c2ccccc2)sc2c1CCCC2
inactive: [2] | [3] | [4] | [5] | [6] | [7] | [8] | [9] | [10] | [11] | [12] | [13] | [14] | [15] | [16]
active: [1] 165%

CCOc1ccc(CN2CCNC(=O)C2CC(=O)NCCc2ccccn2)cc1 (stereo not given)
inactive: [2] | [3] | [4] | [5] | [6] | [7] | [8] | [9] | [10] | [11] | [13] | [14] | [15] | [16]
active: [1] 145% | [12] 49%

Cc1ccc(NC(=O)CCN2CCC(Cc3ccccc3)CC2)cc1
inactive: [1] | [2] | [3] | [4] | [5] | [6] | [7] | [8] | [9] | [10] | [11] | [13] | [14] | [15] | [16]
active: [12] 15.7%

Cc1csc2c(N3CCN(C(=S)Nc4ccc(C(F)(F)F)cc4)CC3)ncnc12
active: [1] 102% | [2] 55% | [12] 48.2%
inactive: [3] | [4] | [5] | [6] | [7] | [8] | [9] | [10] | [11] | [13] | [14] | [15] | [16]

CCOC(=O)c1ccc(NC(=O)NCCc2cnc[nH]2)cc1
inactive: [3] | [4] | [5] | [6] | [7] | [8] | [9] | [11] | [13] | [14] | [15] | [16]
active: [1] 147% | [2] 136% | [10] 38% | [12] 90.7%
